# Test results as given in PubChem BioAssay AID493027 (The Scripps Research Institute Molecular Screening Center, 2011).
# Among all 2,000 compounds or so, about 45 (2%) were called active.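 The calls were made as follows: active = inhibition above the screen-wide mean inhibition plus 3 SD (cut at about 44% in these data); inactive = the rest.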 What follows is part of a selection rich in actives, with near analogues and random picks from the rest.
# Molecular target: Perilipin-1 (Homo sapiens) + 1-acylglycerol-3-phosphate O-acyltransferase ABHD5 (Homo sapiens) (UniProt O60240+Q8WTS1)
# Assay: ABHD5-PLIN1 interaction inhibitors, pilot screen, cell lysate, split luciferase complementation, luminescence, NIH validation set (AID 493027);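 as to inhibition: 0% = DMSO wells with the 100% control not disclosed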
# Details: split G. princeps luciferase complementation, 4 h; at 7.9 µM, stronger effect = higher value
# Sequence of Perilipin-1 (Homo sapiens) + 1-acylglycerol-3-phosphate O-acyltransferase ABHD5 (Homo sapiens) (O60240 whole entry, looked up): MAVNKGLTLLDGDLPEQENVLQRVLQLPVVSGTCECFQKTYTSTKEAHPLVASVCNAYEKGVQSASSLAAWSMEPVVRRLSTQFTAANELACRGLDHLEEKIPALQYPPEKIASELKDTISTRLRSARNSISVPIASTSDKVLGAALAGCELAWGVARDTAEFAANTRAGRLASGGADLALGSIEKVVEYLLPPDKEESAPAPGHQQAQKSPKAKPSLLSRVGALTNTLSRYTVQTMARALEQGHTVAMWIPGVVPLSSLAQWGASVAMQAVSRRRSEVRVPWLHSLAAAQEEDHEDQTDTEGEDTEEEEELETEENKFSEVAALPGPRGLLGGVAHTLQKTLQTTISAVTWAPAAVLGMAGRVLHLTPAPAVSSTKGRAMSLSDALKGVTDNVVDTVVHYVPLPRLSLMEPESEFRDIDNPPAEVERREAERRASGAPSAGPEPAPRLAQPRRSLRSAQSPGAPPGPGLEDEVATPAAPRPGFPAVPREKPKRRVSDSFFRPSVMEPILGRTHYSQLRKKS
# Sequence of Perilipin-1 (Homo sapiens) + 1-acylglycerol-3-phosphate O-acyltransferase ABHD5 (Homo sapiens) (Q8WTS1 whole entry, looked up): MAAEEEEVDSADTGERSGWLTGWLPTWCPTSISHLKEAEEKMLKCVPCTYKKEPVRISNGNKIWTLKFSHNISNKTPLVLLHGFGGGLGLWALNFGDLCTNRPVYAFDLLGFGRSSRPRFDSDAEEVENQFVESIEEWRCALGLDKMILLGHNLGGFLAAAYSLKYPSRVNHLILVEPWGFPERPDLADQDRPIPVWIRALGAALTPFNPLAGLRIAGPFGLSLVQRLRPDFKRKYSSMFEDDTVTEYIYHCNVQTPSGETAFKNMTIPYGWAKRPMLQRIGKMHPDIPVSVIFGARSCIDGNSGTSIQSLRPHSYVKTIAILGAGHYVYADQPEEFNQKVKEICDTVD
row,SMILES,inhibition
1,COc1cccc(-n2c(C)c3c(OC)cccc(=O)c3c2C)c1,12% (inactive)
2,CC(=O)N1CCN2C(=O)C1CCCC(=O)c1cc(C(C)C)ccc12 (stereo not drawn),0.46% (inactive)
3,Cc1ccc(NCCC(=O)c2ccccc2)cc1Cl,-2.97% (inactive)
4,O=C1ON=C(c2ccc(Cl)cc2)/C1=C/c1ccc(O)cc1,82.8% (active)
5,CCOC(=O)N1CCN(Cc2nc(Cc3cccc(F)c3)no2)CC1,-1.53% (inactive)
6,COCCn1c(SCCOc2ccccc2)nc2ccccc2c1=O,-7.89% (inactive)
7,CC(=O)N[C@@H](CS)C(=O)O,-18.8% (inactive)
8,O=C(/C=C/c1ccccc1)c1ccccc1,61.4% (active)
9,COc1cc(=O)n(C)c2ccccc12,-0.74% (inactive)
10,O=P(c1ccccc1)(c1ccccc1)c1nc(-c2ccc(Cl)cc2)oc1N1CCOCC1,2.59% (inactive)
11,CCCC(=O)Nc1ccccc1NC(C)=O,-6.46% (inactive)
12,COc1cc(OC)cc(C(=O)N[C@@H](CCSC)c2nc3ccccc3[nH]2)c1,2.97% (inactive)
13,O=C(/C=C/c1ccccc1)NC(=O)c1ccccc1O,4.79% (inactive)
14,O=C(/C=C/c1ccc2c(c1)OCO2)NCc1ccc(F)cc1,-2.57% (inactive)
15,COc1cc(OC)c(C2C(C#N)=C(N)OC3=C2C(=O)CC(C)(C)C3)cc1OC (stereo not drawn),-0.37% (inactive)
16,C=CCc1ccc(OCC(O)COc2ccc(CC=C)cc2OC)c(OC)c1,-1.62% (inactive)
17,CC(C)C(=O)Nc1c(O)c2ccccc2[nH]c1=O,-16.2% (inactive)
18,CC1(C)c2ccccc2N2CC(=O)NC21/C=C/c1ccco1 (stereo not drawn),47.4% (active)
19,CC(=O)c1c(C)c(C)c2n1CCn1c(C)ccc1-2,5.75% (inactive)
20,CCOC(=O)C1CCCN(Cc2nc(Cc3cccc(F)c3)no2)C1 (stereo not drawn),-4.38% (inactive)
21,Cc1ccc(S(=O)(=O)N[C@@H](C)C(=O)N2CCC(C(=O)N3CCC[C@H]3C(=O)O)CC2)cc1,-8.3% (inactive)
22,C[C@]12CCC3C(CC=C4C[C@@H](O)CC[C@@]43C)C1CCC2[C@]1(C)CCC(=O)O1 (stereo partly drawn),0.59% (inactive)
23,COc1ccc(C2OC[C@H]3O[C@H](O)[C@H](NC(C)=O)[C@@H](O)[C@@H]3O2)cc1 (stereo partly drawn),-8.14% (inactive)
24,CC1(C)CC(C(CC(=O)N2CCCC2)Cc2ccccc2)CCO1 (stereo not drawn),-12.5% (inactive)
25,COC(=O)C1=C(C)NC(C)=C(C(=O)OC)C1c1ccccc1[N+](=O)[O-],active

row,SMILES,inhibition
1,O=C1c2ccccc2C2(c3ccccc3)NCCN12 (stereo not drawn),0.96% (inactive)
2,COc1ccc(C(=O)/C=C/c2cc(C(=O)O)cc3c2OCOC3)c(O)c1,67.3% (active)
3,CC(C)[N+]1(C)[C@@H]2CC[C@H]1CC(OC(=O)C(CO)c1ccccc1)C2 (stereo partly drawn),-5.55% (inactive)
4,CCOC(=O)C1=C(C)NC(C)=C(C(=O)OC)C1c1cccc([N+](=O)[O-])c1 (stereo not drawn),8.95% (inactive)
5,COc1ccc(-c2c(NC(=O)c3ccco3)n(C)c3ccccc3c2=O)cc1,-10.8% (inactive)
6,O=C(/C=C/c1ccc2c(c1)OCO2)c1ccccn1,51.3% (active)
7,O=C(O)c1cc2cc(Cl)cc(Cl)c2oc1=O,1.22% (inactive)
8,C[C@H]([C@@H](N)C(=O)N[C@@H](C(=O)O)[C@@H]1O[C@H](n2ccc(=O)[nH]c2=O)[C@@H](O)[C@H]1O)[C@@H](O)c1ccc(O)cn1,8.07% (inactive)
9,O=C(O)/C=C/c1ccc(O)c(O)c1,-2.22% (inactive)
10,COc1ccc(/C=C2\CC/C(=C\c3ccc(OC)c(OC)c3)C2=O)cc1OC,59.1% (active)
11,CC(CCc1ccccc1)NC(=O)/C=C/c1ccccc1 (stereo not drawn),2.76% (inactive)
12,N#C/C(=C\c1ccc(O)c(O)c1)C(=O)NCCCc1ccccc1,37.9% (inactive)
13,Cn1cc(CN2CCCC(CO)(Cc3cccc(Cl)c3)C2)cn1 (stereo not drawn),-10.7% (inactive)
14,O=C(/C=C/Sc1ccccc1)c1ccccc1,81.5% (active)
15,COc1cc(C2C(C(C)=O)=C(O)C(=O)N2c2ccc(C)cc2)ccc1O (stereo not drawn),-3.68% (inactive)
16,CC1(C)CC(=O)c2cc(O)ccc2O1,-2.35% (inactive)
17,CC[n+]1ccc2cc(OC)c(OC)cc2c1Cc1ccc(OC)c(OC)c1,-12.6% (inactive)
18,Cc1ccc2c(c1)C(O)(CC(=O)/C=C/C=C/c1ccccc1)C(=O)N2 (stereo not drawn),16.4% (inactive)
19,CC(=O)Nc1ccc(CN2CCN(C3CCCCC3)C(CCO)C2)cc1 (stereo not drawn),-3.02% (inactive)
20,COc1ccc(CCN(C)CC(=O)Nc2cc(C)nc3ccccc23)cc1OC,3.27% (inactive)
21,Nc1cc(-c2ccncc2)c[nH]c1=O,49% (active)
22,c1cc(-c2ccncc2)ccn1,-6.1% (inactive)
23,CSCCC(NC(=O)OC(C)(C)C)C(=O)Oc1ccc2c(=O)c(-c3ccc4c(c3)OCCO4)coc2c1 (stereo not drawn),67.4% (active)
24,COc1cc2c(cc1OC)/C(=C/c1ccc(Cl)cc1)C(=O)OC2,27.4% (inactive)
25,COc1ccc(CCN=CC2=C(O)CC(C)(C)CC2=O)cc1,-4.85% (inactive)

row,SMILES,inhibition
1,O=C(/C=C/c1ccco1)N1CCN(c2ccccc2)CC1,4.55% (inactive)
2,O=C(NCCN1CCCCC1)c1c(O)c2ccccc2[nH]c1=O,-2.32% (inactive)
3,CCC(C)NCCOc1ccccc1C (stereo not drawn),-6.76% (inactive)
4,COC(=O)c1cc(C(=O)NCCC(C)C)cc([N+](=O)[O-])c1,-28.2% (inactive)
5,CC(C)(C)C(=O)NC(=S)Nc1sc2c(c1C(N)=O)CCC2,1.49% (inactive)
6,CC(C)CCC1(CCNC(C)c2cccs2)CCOC(C)(C)C1 (stereo not drawn),-4.9% (inactive)
7,CCN(CCCCCN(C)C)Cc1cc2ccccc2o1,-7.75% (inactive)
8,COc1ccc(C(=O)Oc2ccc3c(C)cc(=O)oc3c2C(C)=O)cc1,0.69% (inactive)
9,CC(CCCC(C)(C)O)NC(=O)c1ccc(OC2CCN(C(=O)C3CC3)CC2)cc1 (stereo not drawn),-7.27% (inactive)
10,CCCCC/C=C\C[C@H](O)/C=C/c1cccc(C[C@H](O)CCCCO)n1,57.6% (active)
11,COc1ccc(C=O)c(OC)c1,0.71% (inactive)
12,COc1ccc(-c2nc3c(=O)n(C)c(=O)[nH]c3n2CCc2ccccc2)cc1,-1.13% (inactive)
13,COc1ccc2c(c1)CC[C@@H]1[C@@H]2CC[C@]2(C)C(=O)CC[C@@H]12,-10.8% (inactive)
14,COc1ccc(/C=C\C(=O)c2c(O)ccc3c(C)cc(=O)oc23)cc1OC,62.7% (active)
15,COc1ccccc1NC(=O)C12CCC(C)(C(=O)C1)C2(C)C (stereo not drawn),-0.67% (inactive)
16,COc1cccc2cc(-c3ccccc3)c(=O)oc12,-3.48% (inactive)
17,O=C(CCCCCCCC(=O)c1ccccc1)c1ccccc1,-5.61% (inactive)
18,O=c1cc(CN2CCN(c3cccc(Cl)c3)CC2)c2cc(O)c(-c3ccccc3)cc2o1,1.13% (inactive)
19,O=C(O)c1ccc(C(=O)C(=O)c2ccccc2)cc1,-8.11% (inactive)
20,CSCCC(NC(C)=O)C(=O)Oc1ccc2c3c(c(=O)oc2c1)CCCC3 (stereo not drawn),4.14% (inactive)
21,N/C(=N\OS(=O)(=O)c1ccc2ccccc2c1)c1cccnc1,0.01% (inactive)
22,CC(=O)Oc1ccc2occ(/C=N/c3cc(=O)[nH]c(=S)[nH]3)c(=O)c2c1,-1.72% (inactive)
23,OCCC1CN(Cc2nc(-c3ccccc3)cs2)CCN1Cc1ccc(F)cc1 (stereo not drawn),-1.6% (inactive)
24,COc1ccc(C(=O)N2c3cc4c(cc3C(C)=CC2(C)C)OCO4)cc1,-4.62% (inactive)
25,CC1(C)C(C=C(Cl)Cl)C1C(=O)N1CCN(Cc2ccccc2)CC1 (stereo not drawn),-10.6% (inactive)

row,SMILES,inhibition
1,O=C1NC2(Nc3ccccc31)C(=O)Nc1ccc(Br)cc12 (stereo not drawn),0.88% (inactive)
2,COC(=O)c1cc(=O)c2ccc(OC)cc2o1,-10.3% (inactive)
3,COc1ccc(C2C(C#N)=C(N)Oc3cc(C)[nH]c(=O)c32)c(OC)c1OC (stereo not drawn),-14.5% (inactive)
4,COc1ccc(C2OC(=O)Cc3cc(OC)c(OC)cc32)cc1 (stereo not drawn),-1.64% (inactive)
5,O=C(O)CCn1cnc2ccccc2c1=O,3.53% (inactive)
6,c1ccc2c3c(c(CN4CCCCC4)cc2c1)COC3,-4.68% (inactive)
7,CC1(C)CC(O)(CNCc2ccc3c(c2)OCO3)CCO1 (stereo not drawn),-11.9% (inactive)
8,Cc1ccc2[nH]c3c(c2c1)CCNC3=O,-4.86% (inactive)
9,COC(=O)C1=C(C)NC(C)=C([N+](=O)[O-])C1c1ccccc1C(F)(F)F (stereo not drawn),1.42% (inactive)
10,N#C/C(=C/c1ccccc1)C(=O)NCc1ccccc1,53.3% (active)
11,COC(=O)[C@@H](N)CS,65.9% (active)
12,COc1ccc(C(=O)/C=C/c2ccc(OC(=O)c3cc(OC)c(OC)c(OC)c3)cc2)cc1,26.9% (inactive)
13,COc1ccc(/C=C/C(=O)Nc2ccccc2C(=O)O)cc1OC,-6.48% (inactive)
14,CC1(c2ccccc2)CC(C)(C)N2C(=O)C(=O)c3cccc1c32 (stereo not drawn),65.7% (active)
15,CC(C)C1Cc2[nH]c(=O)c(C(=O)O)cc2CO1 (stereo not drawn),-7.52% (inactive)
16,O=c1c(-c2ccc3c(c2)OCCO3)coc2cc(OC3OC(CO)C(O)C(O)C3O)ccc12 (stereo not drawn),-4.41% (inactive)
17,O=C(Cc1ccccc1)NCC(=O)OCC(=O)c1ccccc1Cl,-13.7% (inactive)
18,COc1ccc(C(=O)COc2ccc(F)cc2)c(O)c1,-7.26% (inactive)
19,NS(=O)(=O)c1cc2c(cc1Cl)NC(C1C[C@H]3C=C[C@@H]1C3)NS2(=O)=O (stereo partly drawn),0.4% (inactive)
20,COc1ccc2[nH]c(C)c(CN3CCC(C)CC3)c(=O)c2c1,-4.96% (inactive)
21,O=C1C(Cc2c[nH]c3ccccc23)NC(=S)N1Cc1ccccc1 (stereo not drawn),-4.43% (inactive)
22,COc1ccc(C(=O)Nc2ccc(OC)c([N+](=O)[O-])c2)cc1Br,0.74% (inactive)
23,COc1ccc(O)c(C(=O)/C=C/c2cc3ccccc3o2)c1,66.9% (active)
